Dicer inh: inhibitors of Dicer pre-microRNA processing, primary screen, biochemical, cat-ELCCA, chemiluminescence | cat-ELCCA pre-miR-21 Dicer processing; active compounds read high | AID 1347074, 2019 | 6% of 47,000 active | Endoribonuclease Dicer (Homo sapiens), Q9UPY3 | z-score at 25 µM; in the data active means z-score above about 3, passing the limit was not always enough;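 further: higher signal means more uncleaved substrate so more Dicer inhibition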
Target sequence (Q9UPY3 whole entry, looked up): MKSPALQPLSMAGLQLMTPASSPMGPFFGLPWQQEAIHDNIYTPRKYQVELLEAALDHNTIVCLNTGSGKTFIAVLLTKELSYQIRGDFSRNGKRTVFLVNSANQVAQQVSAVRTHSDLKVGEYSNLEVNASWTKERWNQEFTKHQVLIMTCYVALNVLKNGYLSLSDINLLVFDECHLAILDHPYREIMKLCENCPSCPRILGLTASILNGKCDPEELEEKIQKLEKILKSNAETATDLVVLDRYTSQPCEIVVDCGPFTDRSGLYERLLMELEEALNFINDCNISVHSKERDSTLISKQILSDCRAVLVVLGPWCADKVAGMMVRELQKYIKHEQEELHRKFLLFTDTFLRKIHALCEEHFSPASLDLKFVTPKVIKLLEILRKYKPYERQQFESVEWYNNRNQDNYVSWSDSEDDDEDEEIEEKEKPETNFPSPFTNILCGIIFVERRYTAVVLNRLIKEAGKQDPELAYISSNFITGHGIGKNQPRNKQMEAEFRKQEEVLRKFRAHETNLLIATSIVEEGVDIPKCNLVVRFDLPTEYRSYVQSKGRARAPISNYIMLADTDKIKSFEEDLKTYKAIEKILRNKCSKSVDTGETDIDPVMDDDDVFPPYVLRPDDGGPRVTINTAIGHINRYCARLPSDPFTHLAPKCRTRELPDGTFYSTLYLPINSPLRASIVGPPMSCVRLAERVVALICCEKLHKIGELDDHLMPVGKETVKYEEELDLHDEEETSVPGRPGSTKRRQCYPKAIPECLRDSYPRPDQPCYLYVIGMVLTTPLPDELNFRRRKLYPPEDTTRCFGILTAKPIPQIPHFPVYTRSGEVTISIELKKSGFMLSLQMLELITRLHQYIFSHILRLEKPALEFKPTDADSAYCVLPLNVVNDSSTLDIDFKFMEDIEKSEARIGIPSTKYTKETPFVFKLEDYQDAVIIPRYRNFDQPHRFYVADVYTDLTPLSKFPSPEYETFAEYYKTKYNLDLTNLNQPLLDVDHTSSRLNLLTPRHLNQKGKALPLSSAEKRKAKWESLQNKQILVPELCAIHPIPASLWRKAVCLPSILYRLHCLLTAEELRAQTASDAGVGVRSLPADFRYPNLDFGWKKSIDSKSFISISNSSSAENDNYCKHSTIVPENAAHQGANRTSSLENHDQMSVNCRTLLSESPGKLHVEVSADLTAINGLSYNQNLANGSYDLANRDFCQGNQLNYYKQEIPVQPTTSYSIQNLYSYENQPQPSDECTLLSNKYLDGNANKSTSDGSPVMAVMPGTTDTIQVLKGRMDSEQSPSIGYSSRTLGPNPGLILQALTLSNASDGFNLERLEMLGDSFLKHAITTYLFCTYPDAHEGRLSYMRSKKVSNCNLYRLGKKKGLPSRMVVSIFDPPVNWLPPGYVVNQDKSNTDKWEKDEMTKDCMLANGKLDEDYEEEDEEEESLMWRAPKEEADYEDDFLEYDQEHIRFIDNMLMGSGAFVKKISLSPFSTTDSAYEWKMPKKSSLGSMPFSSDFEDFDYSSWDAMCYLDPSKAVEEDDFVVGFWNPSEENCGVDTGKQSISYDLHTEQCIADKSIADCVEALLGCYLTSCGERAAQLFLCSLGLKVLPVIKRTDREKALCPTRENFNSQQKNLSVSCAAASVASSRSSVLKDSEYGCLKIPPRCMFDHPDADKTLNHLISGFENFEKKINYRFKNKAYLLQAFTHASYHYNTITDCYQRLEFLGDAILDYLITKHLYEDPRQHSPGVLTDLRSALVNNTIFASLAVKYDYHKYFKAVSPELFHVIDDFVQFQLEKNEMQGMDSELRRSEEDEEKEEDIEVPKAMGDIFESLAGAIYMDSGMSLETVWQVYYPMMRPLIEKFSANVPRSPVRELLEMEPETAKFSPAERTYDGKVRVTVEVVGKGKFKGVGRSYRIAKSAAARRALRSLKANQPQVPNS
Numbers stand for hits; – = inactive. Many of the other results were omitted from the sample, so hits are more common in it than they were.

SMILES | Dicer inh
CSc1sc(C#N)c2c1/C(=N/OC(=O)c1ccc(Cl)cc1)CCC2 | –
CN(C)c1ccc(C2Nc3ccccc3NC3=C2C(=O)CC(c2cccs2)C3)cc1 (stereo not given) | –
OC1CCN(c2cc(C(F)(F)F)nc3cc(Cl)cc(Cl)c23)CC1 | –
CCOC(=O)c1c(N2C(=O)CC3(CCCC3)C2=O)sc(C)c1-c1ccccc1 | –
CCSCCOC(=O)C1=C(C)NC2=C(C(=O)CC(c3ccccc3)C2)C1c1ccccc1F (stereo not given) | 4
Cc1cc(C)c2c(n1)sc1c(=O)n(-c3cccc(Cl)c3)c(=O)[nH]c12 | –
Cc1ccc(S(=O)(=O)NCCC2=CCCCC2)cc1 | –
COc1ccc(OC(=O)c2ccncc2)cc1 | –
c1ccc(-c2cc3ncnc(NCc4ccc5c(c4)OCO5)c3s2)cc1 | –
COC(=O)/C=c1\sc2nc3cc(Cl)c(Cl)cc3n2c1=O | –
CCCCC(=O)N(c1ccc2oc(=O)sc2c1)S(=O)(=O)c1ccccc1 | –
O=C(O)COc1ccc2c(c1)oc(=O)c1ccccc12 | –
O=C1CC(c2nc3ccccc3n2Cc2ccc(Cl)cc2)CN1c1ccccc1 (stereo not given) | 5.9
Cc1cc(C)c(-n2c(SCC(=O)c3ccc(C#N)cc3)n[nH]c2=O)c(C)c1 | –
O=C1CSCC(=O)N1c1ccc(F)c(F)c1F | –
COc1ccccc1C1C(C(=O)OC2CCCCC2)=C(C)NC2=C1C(=O)CCC2 (stereo not given) | –
COc1cccc2c(=O)c3ccccc3oc12 | –
COCCCN=C1NC(=O)C(CC(=O)Nc2ccccc2Cl)S1 (stereo not given) | 3.1
COc1ccc(C2C(C#N)=C3N=C(N)c4ccccc4N3C3=C2C(=O)CCC3)cc1 (stereo not given) | –
O=C(Nc1ccccc1)c1ccc(Cl)c(Cl)c1 | –
CC1(C)CC(=O)C2=C(C1)Nc1ccccc1NC2c1ccc2c(c1)OCO2 (stereo not given) | –
N#Cc1c(NC(=O)c2ccco2)sc2c1CCCCC2 | –
O=S(=O)(Nc1ccc(F)cc1)c1cc(Cl)c(Cl)cc1Cl | –
CCCCSc1nnc2c(n1)OC(c1ccc([N+](=O)[O-])o1)Nc1ccccc1-2 (stereo not given) | –
Cc1ccccc1OCc1nc(C#N)c(NCCCn2ccnc2)o1 | –
SMILES | Dicer inh
CCCCOC(=O)CCc1nc2ccccc2[nH]c1=O | –
NC(=O)NS(=O)(=O)c1ccc(N)cc1 | –
CCOC(=O)C(NC(=O)c1ccco1)(Nc1ccccn1)C(F)(F)F (stereo not given) | –
C/C(=C\c1ccc(N)cc1)c1nc2ccccc2[nH]1 | 3
O=S(=O)(Nc1cccc2ccccc12)c1cccs1 | –
O=c1oc(-c2cccc(Cl)c2)nc2ccccc12 | –
COc1cc(CN2CCN(Cc3ccc4c(c3)OCO4)CC2)cc(OC)c1 | –
CC(C)(C)c1ccc(OCc2nc(-c3cccnc3)no2)cc1 | –
O=C(Nc1cccc(O)c1)C1CC(c2cccc(Br)c2)=NO1 (stereo not given) | –
CSc1sc(C2=NNC(O)(C(F)(F)F)C2)c2c1C(=O)CCC2(C)C (stereo not given) | –
O=C(Nc1ccccc1)Nc1nc(-c2ccc(F)c(F)c2)cs1 | –
CSc1sc(C(=O)N/N=C/c2cccs2)c2c1C(O)CCC2 (stereo not given) | –
O=C(O)c1c[nH]c2c(-c3ccccc3)c(C(F)(F)F)sc2c1=O | 4.8
CC1(C)CC(=O)c2c(S(C)(=O)=O)sc(Br)c2C1 | –
Oc1ccccc1C1=NN2C(C1)c1ccccc1OC2c1ccncc1 (stereo not given) | –
CN1CCN(CC(=O)N2c3ccccc3Sc3ccc(Cl)cc32)CC1 | –
CC1=C(C#N)C(c2ccc(OCc3ccccc3)cc2)C2=C(CCCC2=O)N1 (stereo not given) | –
Cc1ccc(Cn2cc(CO)c3ccccc32)cc1 | –
CC1=C(C(=O)OCc2ccccc2)C(c2cccc(F)c2)C2=C(CCCC2=O)N1 (stereo not given) | –
CC(C)(C)NS(=O)(=O)c1cccc2cccnc12 | –
Cc1cccc(NC(=O)c2ccc(Cl)cc2)n1 | 3.08
CC(C)c1ccc(N2C=Nc3ccc(C(C)C)cc3C2)cc1 | –
COc1cc(NC(=O)C(c2ccccc2)C2CCCC2)cc(C(F)(F)F)c1 (stereo not given) | –
Cc1c2c(=O)n(-c3nc4ccccc4s3)nc-2cc(O)n1Cc1ccccc1 | –
Nc1nc(SCC(=O)NCCN2CCOCC2)nc2sc3c(c12)CCCC3 | –
SMILES | Dicer inh
COc1cccc(C2c3c(oc4ccccc4c3=O)C(=O)N2c2ccccn2)c1 (stereo not given) | –
O=C1CC(N2CCN(c3ccccc3O)CC2)C(=O)N1c1ccccc1F (stereo not given) | –
Cc1c(S(=O)(=O)c2ccc(Cl)cc2)csc1S(=O)(=O)N1CCCC1 | 3
Cc1ccc2c(c1)c(C)c(C)n2CC(O)CN1CCCCC1C (stereo not given) | 3.6
COc1cc2c(cc1OC)C(/C=C1\SC(C(C)=O)=NN1c1ccc(C)cc1)=NCC2 | –
C=CCn1c2ccccc2c2nnc(SCC(=O)Nc3c(C)n(C)n(-c4ccccc4)c3=O)nc21 | –
COc1ccccc1C1C(C(=O)OCC(C)C)=C(C)NC2=C1C(=O)CC(c1ccccc1)C2 (stereo not given) | 5
Cc1ccc(C2CC(=O)c3c(S(C)=O)sc(C#N)c3C2)cc1 (stereo not given) | 3.6
FC(F)(F)c1ccc(NCn2nnc3ccccc32)cc1 | –
Cc1nc2ccccn2c1-c1ccnc(SCC(=O)Nc2ccc(F)cc2)n1 | –
Cc1cc(C)nc(SCC2=NN(c3nc(C)cc(C)n3)C(=O)C2)n1 | 4.05
Oc1c(C(c2ccc(F)cc2)N2CCCCC2)ccc2cccnc12 (stereo not given) | 3.7
CCn1c[n+](CC(O)COc2ccccc2C)c2ccccc21 (stereo not given) | –
O=c1oc2ccccc2n1-c1nc2ccccc2o1 | 5.63
CCCCCCn1c(NCc2cccs2)nc2ccccc21 | –
COc1c(Cl)cccc1-c1cn2ccc(C)cc2n1 | 5.9
CCOCCOC(=O)C1=C(C)NC2=C(C(=O)CC(c3ccccc3)C2)C1c1ccc(CC)cc1 (stereo not given) | –
O=C(OCc1ccc(Cl)cc1)c1cnc(Sc2ccc(Cl)cc2)nc1C(F)(F)F | –
CCOC(=O)c1sc(CS(=O)(=O)c2ccccn2)nc1C | –
CC(=O)N1CCC(C(=O)O/N=C(\N)c2ccc(Cl)cc2)CC1 | –
Oc1cccnc1NC(c1ccc(Cl)cc1)c1ccc2cccnc2c1O (stereo not given) | 3.6
CSc1ccc(-c2c(-c3cccs3)cc(-c3ccc(Cl)cc3)n2C)cc1 | –
CCc1n(CC)c2ccccc2[n+]1CC(O)COc1ccc(F)cc1 (stereo not given) | 5
CCN(CC)Cc1cc(O)c(CN(CC)CC)cc1O | –
Cc1cc(C)nc(NC(=O)C(=O)NC(=O)c2c(F)cccc2Cl)n1 | –
CCOc1cc(C2c3c(oc4ccccc4c3=O)C(=O)N2c2ccccn2)ccc1O (stereo not given) | –
Cc1ccc(-n2c(=O)[nH]c3c(sc4nc(C)cc(C)c43)c2=O)cc1 | 3.4

Assay outcomes from PubChem.
